Reference: PubChem BioAssay AID686979 (National Center for Advancing Translational Sciences (NCATS), 2013)
Where “and” joins values, the source holds several entries; their conditions need not be identical. Equal entries are not always repeated. The campaign covered roughly 420,000 compounds. About 50,000 (12%) were called active. Inconclusive results (about 26%) are left out. The sample holds actives, similar compounds and a random draw of the others, so the mix is not that of the screen. Calls follow the shape of the dose curve; as a rule, active = well fitted inhibition curve with a large enough effect; inconclusive = small, poorly fitted or top-dose-only effect; inactive = flat fitted curve, though single readings scatter.

experiment: qHTS for Inhibitors of human tyrosyl-DNA phosphodiesterase 1 (TDP1): qHTS in cells in presence of CPT; settings: chicken DT40 Tdp1-/-;hTDP1 cells + 20 nM CPT, ATP luminescence, 48 h; series mostly up to 46.2 µM; activity change, negative = growth inhibition: at the top concentration; also: nearly all actives have a fitted effect of over 55% in size
Outline: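 Chicken DT40 Tdp1-/- cells complemented with human TDP1, 400 cells/well, exposed to compounds plus 20 nM camptothecin for at least 48 h at 37 C; viability read as ATP content by CellTiter-Glo luminescence.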
% is scaled to controls: 0 for no effect and ±100 for the full control effect; potency is read from the fitted curve at half-maximal effect.

Structure (SMILES) | activity change, negative = growth inhibition | Potency
CSc1c(SCc2ccccc2)cnn(Cc2ccccc2)c1=O | 4.13% (inactive) | 
Cc1ccc(S(=O)(=O)n2cccc2CO)cc1 | -23.8% (inactive) | 
O=C1C(=O)N(CCCO)C(c2ccccc2)/C1=C(\O)c1ccc(Br)cc1 (stereo not drawn) | -18.7% (inactive) | 
Brc1ccc(OCCn2ccnc2)cc1 | -13.2% (inactive) | 
CCCCNC(=O)Nc1c(C)cc(SC#N)cc1C |  | 18.4 µM (active)
CCC(=O)N1CCc2cc(S(=O)(=O)NC(Cc3ccccc3)C(=O)NCc3ccc(C)cc3)ccc21 (stereo not drawn) | -22.3% (inactive) | 
Cn1c(=O)c2c(n3c4ccccc4nc13)NC(=O)CC2c1cccc(Cl)c1 (stereo not drawn) | -18.7% (inactive) | 
CCOC(=O)c1cc(-c2ccc(F)cc2)n(CC(=O)NCc2ccccn2)c1C | -28.4% (inactive) | 
COc1cccc(CNC(=O)c2cc(=O)[nH]c3ccc(S(=O)(=O)N4CCCCC4)cc23)c1 | -21.3% (inactive) | 
CC(C)(C)OC(=O)NCCCCCC(=O)N/N=C/c1coc2ccccc2c1=O | -26.3% (inactive) | 
COc1cccc(CCNC(=O)c2cccc(NC(=O)C3=C(C)OCCS3)c2)c1 |  | 23.1 µM (active)
CC(C)CCNC(=O)C(C)N(C(=O)Cn1nnc(-c2ccc(F)cc2)n1)C1CCCC1 (stereo not drawn) | -27.3% (inactive) | 
c1ccc(C2=Nc3cccc4cccc(c34)N2)cc1 |  | 7.31 µM (active)
CC(=O)Nc1ccc(S(=O)(=O)N(C)c2ccc(OCC(=O)OCC(=O)N3CCCCC3)cc2)cc1 | 5.25% (inactive) | 
O=C1[C@H]2[C@@H](c3ccc(C(F)(F)F)cc3)N[C@]3(CCCN(Cc4ccc(Br)cc4)C3=O)[C@H]2C(=O)N1Cc1ccccc1 | -21.3% (inactive) | 
COc1ccccc1C(=O)OCc1cc(=O)n2nc(-c3cccs3)sc2n1 | -2.98% (inactive) | 
CCOC(=O)CCNC(=O)N1CCCC(C(=O)c2ccccc2SC)C1 (stereo not drawn) | 1.59% (inactive) | 
CC(=O)c1nn(-c2ccc(C)cc2)cc1C(=O)c1cccc(Br)c1 | -1.68% (inactive) | 
CCC(=O)Nc1ccccc1N1CCN(S(C)(=O)=O)CC1 | -17.6% (inactive) | 
Nc1ccccc1-c1nc2ccncc2[nH]1 | -25.7% (inactive) | 
CSC1=NN(c2ccccc2)CN(c2ccccc2)N1C | 7.18% (inactive) | 
Oc1ccc(/C=N/N(Cc2ccccc2)c2ccccc2)cc1 | 22.5% (inactive) | 
Cc1cc(C)c(NC(=S)N2CCCC2C(=O)O)c(C)c1 (stereo not drawn) | -28.7% (inactive) | 
Cc1ccc2nnn(Cc3cccc(C(C)(C)C)c3O)c2c1 |  | 20.6 µM (active)
CC(=O)Nc1ccc(NC(=O)CC2CCCC2)cc1 | 0.0692% (inactive) | 

Structure (SMILES) | activity change, negative = growth inhibition | Potency
CCCCCCNCCn1cnc2c(N)ncnc21 | 4.28% (inactive) | 
Cc1ccc(OCCn2c(CNc3ccccc3C)nc3ccccc32)cc1 |  | 23.1 µM (active)
N#Cc1c(NC(=O)CCCl)sc2c1CCCCC2 |  | 18.4 µM (active)
Cc1ccc(C2=NN(C)c3nc4ccccc4n3C2)cc1 |  | 18.4 µM (active)
Cc1c(C(=O)N2CCCC2)c(S(=O)(=O)NCC(C)c2ccccc2)c(C)n1C (stereo not drawn) | -3.17% (inactive) | 
Cc1ccc2c(c1)C(O)(CC(=O)c1cccc(-n3cccc3)c1)C(=O)N2 (stereo not drawn) | 8.92% (inactive) | 
CCCCN=C1C([N+](=O)[O-])=CC=C2C1=NC1(CCCCC1)N2O | -26.7% (inactive) | 
Cc1ccc(-c2cc(C(=O)NC3CCN(Cc4ccccc4)CC3)c3ccccc3n2)cc1 |  | 14.6 µM (active)
CC1CCCN(c2csc3ccc(F)cc3c2=O)C1 (stereo not drawn) | -4.58% (inactive) | 
CC1(C(=O)NS(=O)(=O)c2ccccc2)CCN1C(=O)C1CCCCC1 (stereo not drawn) | -11.8% (inactive) | 
CC(=O)N1CCCc2cc(S(=O)(=O)N3CCCC(C(=O)N4CCN(c5cccc(Cl)c5)CC4)C3)ccc21 (stereo not drawn) |  | 2.31 µM (active) and 8.2 µM (active)
CC(=O)Nc1ccc(NC(=O)COC(=O)C2CCC(C(C)(C)C)CC2)cc1 (stereo not drawn) | -21.5% (inactive) | 
COC(=O)c1ccc(C(=O)OC)c(NC(=S)N2CCN(c3ccc(F)cc3)CC2)c1 | -26.1% (inactive) | 
COc1cccc(C(=O)Nc2ccc(N3CCN(C(=O)c4ccco4)CC3)cc2)c1 |  | 14.6 µM (active)
Cn1c(CNC(=O)c2ccco2)nnc1SCC(=O)N1CCN(c2ccccc2)CC1 | 4.55% (inactive) | 
O=C(Nc1ccccc1)O/N=C1\CCCCC1c1ccc([N+](=O)[O-])cc1[N+](=O)[O-] (stereo not drawn) | -24% (inactive) | 
CCCCn1c(SCC(=O)N2CCCC2=O)nc2cc(S(N)(=O)=O)ccc21 | -16% (inactive) | 
C[C@H]1Cn2cnc(C(=O)N[C@@H](Cc3c[nH]c4ccccc34)C(=O)OC(C)(C)C)c2C(=O)N1 | 0.235% (inactive) | 
COc1ccc(CN2C(=O)C(CC(=O)NCc3cccc4ccccc34)CC(C(=O)N3CCOCC3)=C2C)cc1 (stereo not drawn) | -12.7% (inactive) | 
NC(=O)COC(=O)c1cc(S(=O)(=O)N2CCN(c3ccccc3)CC2)ccc1Cl | -7.08% (inactive) | 
CN1CCN(CCC(=O)N/N=C/C=C2\N(C)c3ccccc3C2(C)C)CC1 | -20.6% (inactive) | 
CCOC(=O)Cn1c(=O)n(Cc2ccc(OC)cc2)c(=O)c2cccnc21 | 19.7% (inactive) | 
CCOC(=O)c1c(NC(=S)NC(=O)/C=C/c2cccs2)sc(C)c1C |  | 20.6 µM (active)
O=C(Nc1ccc(-n2cccn2)cc1)C1CCN(Cc2ccsc2)CC1 | 4.59% (inactive) | 
COC(=O)C1CCN(C(=O)NC2CC(=O)N(c3ccc4c(c3)OCCO4)C2)CC1 (stereo not drawn) | 1.67% (inactive) | 

Structure (SMILES) | activity change, negative = growth inhibition | Potency
COC(=O)c1cc(NC(=O)CCS(=O)(=O)c2cc(Br)cc3c2N(C(=O)C2CC2)CC3)cc(C(=O)OC)c1 | -2.75% (inactive) | 
COc1ccc(CCN(C(=O)COc2ccccc2)c2nc(-c3ccccc3)cs2)cc1OC | -26.3% (inactive) | 
CCC1(c2ccccc2)NC(=O)N(CC(=O)c2ccc3c(c2)OCO3)C1=O (stereo not drawn) | -5.41% (inactive) | 
Cc1cc(C(=O)N/N=C/c2ccc(N3CCOCC3)cc2)c(C)o1 | -6.34% (inactive) | 
CCc1ccc2[nH]c(=O)c(Cc3ccccc3)c(O)c2c1 | -29.7% (inactive) | 
CC(C)(C)CC(=O)Nc1nnc(SCC(=O)NCc2cccs2)s1 | -18.8% (inactive) | 
CS(=O)(=O)c1ccc(-c2nnc(NC(=O)c3ccc4c(c3)OCCO4)o2)cc1 | -17.5% (inactive) | 
CC(C)CNc1ncnc2c1nnn2C | -14.1% (inactive) | 
Cc1noc(C)c1-c1nc(Nc2ccccc2)c2ccccc2n1 | 8.15% (inactive) | 
CC(C)c1cccc(C(C)C)c1Nc1cn[nH]c1 |  | 14.6 µM (active)
CC(=O)c1cccc(NC(=S)N2CCN(S(C)(=O)=O)CC2)c1 | 2.39% (inactive) | 
O=C(COC(=O)COc1cccc(F)c1)NCC1CCCCC1 | -5.73% (inactive) | 
Cc1nc(N)nc(Cl)c1CCC1OCCO1 | 18.7% (inactive) | 
Cc1nccn1-c1ccc(NC(=O)[C@H]2O[C@@H](n3ccc(=O)[nH]c3=O)[C@H](O)[C@@H]2O)cc1 | -11.3% (inactive) | 
Cc1[nH]n(-c2cccc(Cl)c2)c(=O)c1-c1ccc(Cl)cc1 |  | 16.4 µM (active)
COc1ccc(CCNC(=O)NS(=O)(=O)c2ccc(C)cc2)cc1OC | 1.74% (inactive) | 
CC(C)c1ccc(NS(=O)(=O)c2ccc3[nH]cc(C(=O)NC4CCCC4)c(=O)c3c2)cc1 | 0.142% (inactive) | 
CCC(C(=O)Nc1ccc(C(C)C)cc1)c1ccccc1 (stereo not drawn) | -1.5% (inactive) | 
N#CC1(NC(=O)COC(=O)CCN=C2NS(=O)(=O)c3ccccc32)CCCCC1 | 12.3% (inactive) | 
CCS(=O)(=O)N1CCC(n2c(C)nc3cccnc32)CC1 | 7.09% (inactive) | 
Cc1ccc(Cl)cc1NC(=O)C1CCCN(c2cnccn2)C1 (stereo not drawn) | -25.9% (inactive) | 
CCCCCc1c(-c2cccc(Br)c2)ncn1CCc1ccccc1OC |  | 11.6 µM (active)
COc1cccc(N(CC(=O)N2CCc3ccccc3C2)S(C)(=O)=O)c1 | -6.48% (inactive) | 
Cc1cc(C)cc(NC(=O)C(OC(=O)c2ccc(O)cc2)c2ccccc2)c1 (stereo not drawn) | -20.1% (inactive) | 
O=c1c(-c2ccc(Cl)cc2)[n+]([O-])c2ccccc2n1OCc1nc2ccccc2[nH]1 | 17.6% (inactive) | 

Structure (SMILES) | activity change, negative = growth inhibition | Potency
O=C(O)CC12CC3CC(C1)CC(n1ncc(NCc4ccc(F)cc4)c(Cl)c1=O)(C3)C2 | 2.86% (inactive) | 
O=C1/C(=C/c2ccc3c(c2)OCO3)CCC/C1=C\c1ccc2c(c1)OCO2 | -23.1% (inactive) | 
Cc1ccc2cc(CCNC(=O)c3c(-c4ccccc4Cl)noc3C)c(=O)[nH]c2c1 |  | 23.1 µM (active)
CO[C@H]1[C@@H](O)[C@H](N)[C@@H](O[C@H]2O[C@H]([C@H](C)N)CC[C@H]2N)[C@H](O)[C@@H]1N(C)C(=O)CN | -2.47% (inactive) | 
O=C(CSc1nc2[nH]ncc2c(=O)[nH]1)Nc1ccc(F)cc1 | -14.2% (inactive) | 
CCCN(CC(=O)Nc1ccccc1C)C(=O)c1ccc2[nH]c3c(c2c1)CC(C)CC3 (stereo not drawn) |  | 20.6 µM (active)
O=c1[nH]c(-c2ccccc2)c(-c2ccccc2)[nH]1 | -8.71% (inactive) | 
Cc1ccc(C(=O)C[n+]2cc(-c3ccccc3)n3c2CCCCC3)cc1 |  | 5.62 µM (active) and 1.64 µM (active)
CCN(CC)CCNCC(=O)Nc1ccc(Oc2ccccc2)cc1 | -18.7% (inactive) | 
CCOC(=O)c1ccccc1NC(=S)N1CCC(C(N)=O)CC1 | 1.5% (inactive) | 
Clc1nc(NC2CCCC2)nc(N2CCOCC2)n1 | 0.37% (inactive) | 
Cc1ccc(-n2c(CNc3ccc(F)cc3)nnc2SCC(=O)N2CCOCC2)cc1 | -2.74% (inactive) | 
CC(=O)NC(CC(=O)Nc1nccs1)c1ccccc1 (stereo not drawn) | -13% (inactive) | 
COC(=O)C1=CO[C@@H](O[C@@H]2O[C@H](CO)[C@@H](O)[C@H](O)[C@H]2O)C2C1C[C@H](O)[C@@H]2C (stereo partly drawn) | 6.92% (inactive) | 
Cc1ccc(NC(=O)Cn2c(C)csc2=O)cc1 | 5.41% (inactive) | 
CC(=O)N/C(=N/c1nc(C)cc(C)n1)Nc1ccc(F)cc1F | 3.17% (inactive) | 
COc1cccc(C(=O)Nc2cc3c(cc2Br)OCCCO3)c1 | -23% (inactive) | 
CCOC(=O)C1(C)CCCN(C(=O)c2ccc(N(C)C)cc2)C1 (stereo not drawn) | -27.8% (inactive) | 
COc1ccc(C)cc1S(=O)(=O)N1CCN(S(=O)(=O)c2cc(C(=O)O)ccc2C)CC1 | -0.611% (inactive) | 
CCOC(=O)C1CCN(S(=O)(=O)c2ccc3c(c2)N(C(C)=O)CCO3)CC1 |  | inactive
CN(C(=O)CN1C(=O)CCSc2ccc(S(=O)(=O)N3CCCC3)cc21)c1ccccc1 | -2.65% (inactive) | 
Cc1ccc(NC(=O)CN2C(=O)NC(C)(c3ccc(Cl)cc3)C2=O)c(Br)c1 (stereo not drawn) | -19.5% (inactive) | 
Cc1cc(NC(=O)[C@H](C)NC(=O)c2ccco2)ccc1Br | -7.75% (inactive) | 
